Compound activity deposited in PubChem BioAssay by National Center for Advancing Translational Sciences (NCATS).
Giardia kill – Small Molecules that selectively kill Giardia lamblia: qHTS. Giardia lamblia trophozoite viability. activity change, % at 7.66 µM, hits read low. hit rate 0.15% among 340,000; in the data active means activity change below about -80%; inconclusive means between about -30% and that limit;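 further: parasites exposed to compound for two days anaerobically before the ATP read; on the % scale 0 is the no-effect control and ±100 the full control effect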
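Killing of trophozoites was scored by loss of ATP luminescence after a 48 hrs anaerobic exposure to compounds at 37 deg C, using 100 cells per well.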
D3 antag – qHTS of D3 Dopamine Receptor Antagonist: qHTS. D3R cells, DiscoveRx beta-arrestin luminescence, antagonist mode; active compounds read low. max response, negative = inhibition, %. hit rate 2.5% among 360,000. AID 652054, 2013; in the data active means max response below about -50%; inconclusive means no clear call, values can overlap the other calls; further: on the % scale 0 is the no-effect control and ±100 the full control effect
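Cells expressing the human receptor were seeded at 1500 cells/well, incubated overnight at 37 degrees C in 5% CO2, then exposed to library compounds with dopamine controls for 90 minutes at 37 degrees C before luminescent detection.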
B2AR arrestin – qHTS assay of beta-arrestin-biased ligands of beta2-adrenergic receptor; Beta-2 adrenergic receptor (Homo sapiens), P07550; beta-arrestin recruitment to beta2AR, cell-based reporter; Potency, µM (titrated, usually from 46.1 µM), for inactives: at the top dose activation, hits mostly activators; hit rate 0.02% among 330,000; AID 492947, 2010; active means well fitted activation curve with a large enough effect; inconclusive means small, poorly fitted or top-dose-only effect;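 further: potency means the concentration at half of the fitted maximal effect; 0% = DMSO controls and full agonism = EC100 isoproterenol or metaproterenol; nearly all actives have a fitted effect of over 65% in size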
Target sequence (P07550 whole entry, looked up): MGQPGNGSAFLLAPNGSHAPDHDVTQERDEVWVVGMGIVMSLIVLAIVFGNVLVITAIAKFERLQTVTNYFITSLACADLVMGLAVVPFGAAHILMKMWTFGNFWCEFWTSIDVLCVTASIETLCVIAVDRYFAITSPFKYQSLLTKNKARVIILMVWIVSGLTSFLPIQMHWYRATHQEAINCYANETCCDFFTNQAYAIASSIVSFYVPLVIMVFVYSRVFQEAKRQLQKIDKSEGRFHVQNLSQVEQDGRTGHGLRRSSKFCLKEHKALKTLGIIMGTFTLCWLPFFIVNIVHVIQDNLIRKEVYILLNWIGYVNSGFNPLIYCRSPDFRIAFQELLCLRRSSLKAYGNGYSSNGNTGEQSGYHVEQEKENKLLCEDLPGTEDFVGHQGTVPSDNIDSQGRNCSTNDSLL
DRD3 agonist – qHTS of D3 Dopamine Receptor Agonist: qHTS. D(3) dopamine receptor (Homo sapiens), P35462. D3R DiscoveRx beta-arrestin cells, luminescence, 90 min. max activation, %. hit rate 0.58% among 410,000; in the data active means max activation above about 30%; further: 0% is about no effect
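Agonist-mode cell screen: cells plated at 1500/well and incubated overnight at 37 °C, then exposed to library compounds for 90 min at 37 °C. Detection reagent was added for 30–60 min at room temperature, and luminescence was read.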
The depositor's hits bear a star; ? = inconclusive; nt = no result shown; ! = a repeat was not active. Most compounds without a hit are left out; they make up all but 2.8% or so of the library.

SMILES	Giardia kill	D3 antag	B2AR arrestin	DRD3 agonist
O=C(N/N=C/c1ccc([N+](=O)[O-])o1)C(O)c1ccccc1 (stereo unspecified)	-84*	-14	0%	-14
C=CCn1c(SCC#N)nc2ccc(Cl)cc2c1=O	-3	nt	nt	nt
CN(C)S(=O)(=O)c1ccc(C(=O)Nc2nnc(SCC(=O)N3CCOCC3)s2)cc1	nt	-26	nt	-4
COc1ccc(-n2cc(C(=O)Nc3cc(F)ccc3F)c3ccccc3c2=O)cc1	nt	nt	nt	-1
O=C(NC1CCCCC1)N1CCC(n2c(=O)[nH]c3ccccc32)CC1	-7	0	-1%	-7
CSCC[C@H](NC(=O)[C@H](Cc1c[nH]c2ccccc12)NC(=O)CCNC(=O)OC(C)(C)C)C(=O)N[C@@H](CC(=O)O)C(=O)N[C@@H](Cc1ccccc1)C(N)=O	nt	nt	nt	-27
CC(C)C(=O)N1C2CCC1CC(O)(c1ccc(F)cc1)C2 (stereo unspecified)	-2	-67*	-1%	-8
Clc1ccc(SCCOCCN2CCOCC2)cc1	-9	?	0%	-23
CC(C)(C)OC(=O)NCCCCCc1cn([C@@H](CO)C(=O)NCCCCCCCCCCC(=O)N2CCN(C(=O)OC(C)(C)C)CC2)nn1	9	129	0%	58*
CCCC12CN3CC(CCC)(CN(C1)C3c1ccccc1)C2=O (stereo unspecified)	nt	nt	nt	-9
Cc1ccc(NC(=O)COCc2cc(-c3cccs3)on2)cc1Cl	nt	nt	nt	-15
C[C@@H]1[C@H](O)[C@@H](C)/C=C/C=C\C=C\C=C\C=C\C=C\C=C\[C@H](O[C@@H]2O[C@H](C)[C@@H](O)[C@H](N)[C@@H]2O)C[C@@H]2O[C@](O)(C[C@@H](O)C[C@@H](O)[C@H](O)CC[C@@H](O)C[C@@H](O)CC(=O)O[C@H]1C)C[C@H](O)[C@H]2C(=O)O (stereo in doubt)	nt	nt	nt	-14
CCOCCCNC(=S)NNC(=O)CCn1nc(C)c(Br)c1C	-5	-97*	0%	-35
Cc1ccc(NC(=O)CN2CCc3ccccc3C2)cc1F	-5	-85*	0%	-36
COc1ccc(-c2ccc3oc(-c4ccc(OC)cc4)c(-c4ccc(OC)cc4)c3c2)cc1	3	15	nt	72*
O=C1CCCc2cc(S(=O)(=O)NCC3CCC(C(=O)NCc4ccccc4Cl)CC3)ccc2N1 (stereo unspecified)	nt	nt	nt	3
Nc1ccccc1C(=O)NCCCN1CCN(c2cccc(Cl)c2)CC1	3	-73*	nt	-10
CCCN1CNc2c(c(=O)[nH]c(=S)n2CCc2cccc(Cl)c2Cl)C1	-12	nt	nt	nt
O=C(N/N=C/c1cccc([N+](=O)[O-])c1O)C(O)(c1ccccc1)c1ccccc1	-25	-71*	1%	-23
Cc1ccc(-c2nc3ccccc3[nH]2)cc1NC(=O)c1ccc2c(c1)OCO2	-28	-16	1%	-8
CC(C)C[C@@H](CNCC(=O)[C@H](CC(=O)O)NC(=O)c1[nH]cnc1C(=O)N[C@H](CN)CC(C)C)NC(=O)c1nc[nH]c1C(=O)N[C@@H](Cc1ccccc1)C(=O)O	-1	-72*	nt	-45
CC(=O)Nc1cccc(N2C(=O)CC(N3CCC(C(=O)N4CCCCC4)CC3)C2=O)c1 (stereo unspecified)	-1	-59*	0%	4
COc1ccc(CN(Cc2ccccc2)C(=O)c2ccncc2)cc1COc1ccc(NC(C)=O)cc1	5	nt	nt	nt
CC(C)(C)c1ccc(OCC(=O)Nc2ccc(S(=O)(=O)Nc3ncccn3)cc2)cc1	nt	nt	nt	-4
Cc1cc(C)c2c(c1)C1C=CCC1C(C(=O)O)N2 (stereo unspecified)	22	nt	nt	nt
SMILES	Giardia kill	D3 antag	B2AR arrestin	DRD3 agonist
O=C(CN1CCN(Cc2ccc(Cl)cc2)CC1)N1CCc2ccccc21	10	?	0%	-18
C/C(=C\c1ccccc1)C(=O)N1CCN(Cc2ccc3c(c2)OCO3)CC1	14	-28	0%	-16
COc1ccc(C(=O)NCCn2cc(SCC(=O)NCc3ccco3)c3ccccc32)cc1	10	-69*	0%	4
Cc1ccccc1NC(=O)/C(=C\c1cccs1)NC(=O)c1ccccc1	-6	-54*	-1%	-8
C=CCc1ccc(OC(=O)NC2CCCCC2)c(OC)c1	9	-4	3%	9
CCCc1noc(-c2ccc(N3CCCCC3)c([N+](=O)[O-])c2)n1	nt	nt	nt	-4
CC1C/C(=C/c2ccccn2)C(=O)/C(=C/c2ccccn2)C1 (stereo unspecified)	-15	-60*	0%	-22
O=C(Nc1ccccc1N1CCOCC1)c1ccc([N+](=O)[O-])s1	-89*	?	0%	-19
COC(=O)c1c(-c2cc(OC)cc(OC)c2)sc2ccc(OC)cc12	?	10	5%	62*
C=CCNC(=O)C1CC1(c1cccc(C)c1)c1cccc(C)c1 (stereo unspecified)	22	11	nt	6
O=S(=O)(NCCCN1CCN(c2ccccc2F)CC1)c1cccc2cccnc12	11	-96*	-1%	5
c1ccc(-c2oc3ncnc(NCCCN4CCOCC4)c3c2-c2ccccc2)cc1	15	-65*	0%	-2
Cc1cc(C)cc(C(=O)Nc2cccc(-c3nc4ncccc4o3)c2C)c1	nt	nt	nt	-16
Cc1ccc(CS(=O)(=O)c2ncc(Cl)c(C(=O)Nc3nnc(C(C)C)s3)n2)cc1	-2	0	0%	-21
CN(C)C(=O)NC1c2ccccc2-c2ccccc21	-15	-4	0%	-1
O=C1C(Cc2ccccc2)Nc2ncnc(N3CCOCC3)c2N1Cc1ccc(Cl)cc1 (stereo unspecified)	17	-102*!	0%	-38
COc1cccc(NC(=O)CCSc2nc(-c3ccco3)cc(C(F)(F)F)n2)c1	nt	nt	nt	1
O=C(Nc1nc(-c2cccs2)cs1)c1cccc(S(=O)(=O)N2CCCCC2)c1	6	-69*	0%	-7
CC1Cc2ccccc2N1S(=O)(=O)c1cccs1 (stereo unspecified)	28	-110*	-1%	13
COc1ccc(S(=O)(=O)Nc2cccc3c2O[C@@H](CN(C)Cc2ccc(C(=O)O)cc2)[C@@H](C)CN([C@H](C)CO)C3=O)cc1	?	3	0%	50*
O=C(c1cccc([N+](=O)[O-])c1)N1CCN(C/C=C/c2ccccc2)CC1	4	-11	3%	32*
Cc1ccc(CNn2cnnc2SCc2ccc(F)cc2)cc1	-16	16	0%	18
COc1ccc(N2CCN(CCOc3ccc4c(C)cc(=O)oc4c3)CC2)cc1	4	-51*	?	-17
COc1cc(CN2CCCCC2)ccc1OCc1ccccc1	-7	22	0%	-16
COc1ccc(-c2ccc(C3C4C=CCCC4(C)C(=O)N3Cc3ccccc3)c(F)c2)cc1 (stereo unspecified)	29	nt	nt	nt
O=C1C=C(c2ccc(Oc3ccccc3)cc2)C[C@@H](c2ccc(F)cc2)C1	-10	-73*	0%	-8
